Experiment [1] can be described thus: qHTS to identify inhibitors of the type 1 interferon - major histocompatibility complex class I in skeletal muscle: primary screen against the NCATS LOPAC collection (AID 1347405).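 Further: lytic HiBiT luminescence reporting HLA-B protein level.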 Further: potency means the concentration at half of the fitted maximal effect. In a few lines:
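Cells: C25cl48 human myoblasts, HiBiT-tagged HLA-B*08:01, stimulated with IFN-beta 4.0 ng/ml. Compounds are titrated 1:4.3 over 7 points from 46 uM final and incubated 24 hrs; endogenous MHC class I is quantified by HiBiT lytic luminescence.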

A short description of experiment [2]: qHTS for inhibitors of adenylyl cyclases using a fission yeast platform: a pilot screen against the NCATS LOPAC library (AID 1347410). The method, boiled down: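 Growth medium went into the plates first, then compounds were pinned (final up to 57 µM), then CHP2027 yeast were added. Plates were incubated overnight (18 h) at 30C in the dark, and GFP was measured by laser scanning cytometry.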

The target in experiment [3] is Single-stranded DNA cytosine deaminase (Homo sapiens) (UniProt Q9GZX7). In words: Validation qHTS assay for inhibitors of Activation Induced Cytidine Deaminase (AID): AID signal (AID 1347429). In a few lines:
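In this coupled qHTS, AID deaminates a FRET-labelled ssDNA substrate in the presence of UDG over 4 hr at room temperature. Compounds span up to 114 uM final.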

Experiment [4] can be described thus: Primary qHTS for inhibitors of La Crosse Virus (LACV) - induced cell death in SH-SY5Y cells (AID 1508616).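 Further: top concentration of the series differs between compounds; higher means more rescue of cells from virus-induced death.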 In a few lines:
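Readout was luminescence from ATPLite 1step added after a 6-day LACV infection (0.01 MOI) of SH-SY5Y cells that had received pin-transferred compound 24 hr after seeding.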
For orientation: qHTS replaces the single test concentration by a dilution series.

Experiment [5] addresses Calcium and integrin-binding protein 1 (Homo sapiens) (UniProt Q99828). In words: Validation qHTS for Identification of Calcium Integrin Binding protein 1 (CIB1) Competitor (AID 1508618). In a few lines:
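Fluorescence polarization with 1 uM CIB1-GST and 100 nM FITC-alphaIIb peptide in HEPES pH 7.4, NaCl, 5 mM CaCl2, Tween20. Compounds at up to 114 uM final, preincubated with protein 15 min; read after 15 min more at RT.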

Experiment [6] can be described thus: qHTS to identify inhibitors of the type 1 interferon - major histocompatibility complex class I in skeletal muscle: primary screen against the NCATS Mechanism Interrogation Plate v5.0 (MIPE) Libary (AID 1347411). Further: nearly all actives have a fitted effect of over 65% in size. Further: potency means the concentration at half of the fitted maximal effect. The method, boiled down:
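Cells were genome-edited human myoblasts carrying a HiBit tag on endogenous HLA-B. They were treated with IFN-beta (4.0 ng/ml) and titrated compounds (top 46 uM) for 24 hrs before lytic HiBiT detection.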

The target of experiment [7] is Calcium and integrin-binding protein 1 (Homo sapiens) (UniProt Q99828). In words: Primary qHTS for Identification of Calcium Integrin Binding Protein 1 (CIB1) Competitor (AID 1508620).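 Further: GST tagged CIB1 binding a fluorescein labelled alphaIIb integrin peptide tracer; top concentration of the series differs between compounds.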 In a few lines:
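Fluorescence polarization competition: CIB1-GST (1 uM final) preincubated with compound 15 min at room temperature, then FITC-labeled alphaIIb peptide (100 nM final) added for another 15 min. Polarization read at Ex 480/Em 540.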

A short description of experiment [8]: Primary qHTS for Huh7 cytotoxicity: counterscreen for inhibitors of MERS-S pseudotyped particle cell entry (AID 1479147; calls by dose curve).
The nature of experiment [9]: Primary qHTS for Vero E6 cytotoxicity: counterscreen for inhibitors of SARS-S pseudo-typed particle cell entry (AID 1479150; calls by dose curve).
A short description of experiment [10]: Validation qHTS assay for inhibitors of Activation Induced Cytidine Deaminase (AID): UDG Counterscreen signal (AID 1347427). The method, boiled down:
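Counterscreen read of UDG activity (2 U/mL, 4/3x) in the FRET deamination format with AID (1 uM, 4/3x), DJC20/DJC23 substrates (250 nM, 4x), 4 h at room temperature. NaOH stop, fluorescence at 560 ex/665 em.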

Experiment [11] can be described thus: qHTS to identify inhibitors of the type 1 interferon - major histocompatibility complex class I in skeletal muscle: primary screen against the NCATS Pharmaceutical Collection (AID 1347407).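 Further: luminescence of HiBiT knocked into endogenous HLA-B as interferon-induced MHC class I level.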 In a few lines:
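Cells were seeded with 4 ng/ml IFN-beta, incubated 1 h, then dosed with compounds over eight 1:5 steps up to 46 uM final. After 24 h at 37 C, HiBiT lytic reagent was added and luminescence read after 10 min lysis in the dark.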

Experiment [12] concerns the target Protein phosphatase 1D (Homo sapiens) (UniProt O15297). As to the kind of experiment: RapidFire Mass Spectrometry qHTS Assay for Modulators of WT P53-Induced Phosphatase 1 (WIP1) (AID 1347424).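 Further: amount of dephosphorylated VEPPL-S-QETFS peptide product formed by WIP1; series mostly up to about 63 µM.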 In a few lines: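 WIP1 (10 nM final) was preincubated 1 h at room temperature with compounds in Tris-HCl pH 7.5, 30 mM MgCl2, TCEP, EGTA, BSA; 2 uM VEPPL-pS-QETFS phosphopeptide was added for 5 min, quenched with formic acid, and dephosphorylated product quantified by RapidFire MS.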

For experiment [13] the target is unchanged. In words: Rhodamine-PBP qHTS Assay for Modulators of WT P53-Induced Phosphatase 1 (WIP1) (AID 1347425). The method, boiled down:
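WIP1 (5 nM final) was preincubated with compound for 1 hour at room temperature. It then dephosphorylated 10 uM VEPPL-pS-QETFS peptide in Tris-HCl pH 7.5 with 30 mM MgCl2. Released Pi was detected by 10 uM Rh-PBP fluorescence (ex 525/em 598 nm) read at 1-min intervals for 11 min, as delta f1 - f0.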

Experiment [14] is described as follows: Primary qHTS for inhibitors of SARS-S pseudo-typed particle cell entry (AID 1479145; calls by dose curve; further: series mostly up to about 57 µM; nearly all actives have a fitted effect of over 45% in size).
Experiment [15] can be described thus: Primary qHTS for inhibitors of MERS-S pseudo-typed particle cell entry (AID 1479149; calls by dose curve; further: nearly all actives have a fitted effect of over 60% in size).

The structures appear in SMILES notation. Unmarked numbers belong to inactive results. Results filed as inconclusive are left out. The source made the active and inactive calls. Unless noted, the call rests on the fitted dose curve; in most records, active means well fitted curve in the direction sought with a large enough effect; inconclusive means small, poorly fitted or top-dose-only effect, or another doubt; inactive means no such curve, though single readings can be large; an effect the other way counts as inactive or inconclusive.

Calcium and integrin-binding protein 1 (Homo sapiens), sequence (Q99828 whole entry, looked up): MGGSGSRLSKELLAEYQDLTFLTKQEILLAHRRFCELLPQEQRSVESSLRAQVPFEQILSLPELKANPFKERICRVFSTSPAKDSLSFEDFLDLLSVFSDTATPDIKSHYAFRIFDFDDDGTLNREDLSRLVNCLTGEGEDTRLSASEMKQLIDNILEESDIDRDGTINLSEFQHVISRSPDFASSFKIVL
Single-stranded DNA cytosine deaminase (Homo sapiens), sequence (Q9GZX7 whole entry, looked up): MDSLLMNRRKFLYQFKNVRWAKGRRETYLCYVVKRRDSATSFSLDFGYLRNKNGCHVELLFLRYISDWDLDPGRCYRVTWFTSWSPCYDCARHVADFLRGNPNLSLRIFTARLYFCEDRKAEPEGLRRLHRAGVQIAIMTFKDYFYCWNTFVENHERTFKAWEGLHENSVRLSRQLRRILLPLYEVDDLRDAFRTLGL
Protein phosphatase 1D (Homo sapiens), sequence (O15297 whole entry, looked up): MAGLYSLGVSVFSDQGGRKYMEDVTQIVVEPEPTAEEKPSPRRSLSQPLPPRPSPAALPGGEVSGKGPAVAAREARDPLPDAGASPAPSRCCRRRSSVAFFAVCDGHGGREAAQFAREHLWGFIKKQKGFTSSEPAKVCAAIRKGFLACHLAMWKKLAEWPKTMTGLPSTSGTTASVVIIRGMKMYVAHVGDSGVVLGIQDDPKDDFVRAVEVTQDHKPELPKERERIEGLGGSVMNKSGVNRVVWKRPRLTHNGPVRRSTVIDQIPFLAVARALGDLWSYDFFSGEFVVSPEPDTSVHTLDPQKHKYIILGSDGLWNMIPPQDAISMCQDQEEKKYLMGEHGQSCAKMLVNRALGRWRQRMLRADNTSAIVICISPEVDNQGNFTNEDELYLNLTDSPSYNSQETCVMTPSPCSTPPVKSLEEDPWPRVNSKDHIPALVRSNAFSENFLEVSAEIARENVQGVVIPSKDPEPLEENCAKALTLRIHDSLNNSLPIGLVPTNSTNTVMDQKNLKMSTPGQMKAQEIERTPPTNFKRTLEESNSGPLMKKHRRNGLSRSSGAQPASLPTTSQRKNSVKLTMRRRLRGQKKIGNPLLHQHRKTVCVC

For the compound `NC(CP(=O)(O)O)C(=O)O` (centres undefined), the Potency result in experiment [1] is “inactive”. Moreover, the outcome in [2], in [3], in experiment [4] and in experiment [5] was inactive.

As for `CCCN1CCC[C@H](c2cccc(O)c2)C1`, the Potency entry in experiment [1] was “inactive”. For the same compound, the compound was called inactive in experiment [2], in experiment [3], in experiment [4] and in [5].

For `O=C(O)[C@@H]1CCN1`, in [1], the Potency result is “inactive”. The outcome in [2], in [3], in experiment [4] and in experiment [5] was inactive.

In the case of `C[C@@H](N)Cc1cnc[nH]1`, the Potency result in experiment [1] was “inactive”. The result in [2], in experiment [3], in experiment [4] and in [5] was inactive.

As for `O=C1CCCN1CC#CCN1CCCC1`, in experiment [1], the Potency result is “inactive”. Besides, the call in experiment [2], in experiment [3], in [4] and in [5] was inactive.

For `C#CCOC(=O)C1=CCCN(C)C1`, the Potency result in experiment [1] was “inactive”. The compound was called inactive in experiment [2], in experiment [3], in experiment [4] and in experiment [5].

Turning to `O=C(Cc1ccc(Cl)c(Cl)c1)N1CCCCC1CN1CCCC1` (centres undefined), the Potency result in [1] was “inactive”. In addition, the compound was classed as inactive in [2], in experiment [3], in [4] and in experiment [5].

Regarding `O=C(N[C@H]1CN2CCC1CC2)c1ccc(Cl)cc1`, the Potency entry in experiment [1] and in experiment [6] was “inactive” each time. Moreover, the call in [2], in [3], in experiment [4], in experiment [5] and in experiment [7] was inactive.

`Clc1cnc(Oc2ccc(Oc3ncc(Cl)cc3Cl)cc2)c(Cl)c1`: in experiment [1], the Potency result is “inactive”. In addition, the result in experiment [2], in experiment [3], in experiment [4] and in experiment [5] was inactive.

Consider `COC(=O)[C@@H](N)CCCN=C(N)N[N+](=O)[O-]`, for which the Potency entry in experiment [1] and in experiment [6] was “inactive” throughout. For the same compound, the outcome in [2], in [3], in experiment [4], in experiment [5] and in [7] was inactive.

As for `CC(=O)[C@H]1CCC2C3CC[C@H]4C[C@H](O)CC[C@]4(C)C3CC[C@@]21C` (some centres undefined), in experiment [1], the Potency entry is “inactive”. Besides, the compound was called inactive in [2], in experiment [3], in experiment [4] and in [5].

In the case of `CN1C2CCC1CC(OC(=O)c1cc(Cl)cc(Cl)c1)C2` (centres undefined), the Potency entry in [1] is “inactive”. Besides, the outcome in [2], in [3], in experiment [4] and in experiment [5] was inactive.

`CC(C)NC(C)Cc1ccc(I)cc1` (centres undefined): the Potency entry in experiment [1], in experiment [8] and in [9] was “inactive” each time. The outcome in [2], in experiment [3] and in experiment [5] was inactive.

For `O=C(O)CC[N+](=O)[O-]`, the Potency result in experiment [1] is “inactive”. For the same compound, the outcome in experiment [2], in experiment [3], in experiment [4] and in [5] was inactive.

Consider `CCCN(CCC)[C@@H]1CCc2ccc(O)cc2C1`, for which the Potency result in experiment [1] was “inactive”. Further, the result in experiment [2], in experiment [3], in [4] and in experiment [5] was inactive.

As for `CS(=N)(=O)CC[C@H](N)C(=O)O` (some centres undefined), the Potency entry in [1] is “inactive”. The outcome in [2], in experiment [3], in experiment [4] and in experiment [5] was inactive.

As for `S=C(NC1CCCCC1)N1CCC(c2cnc[nH]2)CC1`, in experiment [1], the Potency entry is “inactive”. Also, the compound was classed as inactive in experiment [2], in [10], in experiment [3], in experiment [4], in [5] and in experiment [7].

Turning to `C[N+]1(C)C2CCC1CC(OC(=O)C(CO)c1ccccc1)C2` (centres undefined), in experiment [1], the Potency entry was “inactive”. Besides, the outcome in experiment [2], in experiment [3], in experiment [4] and in experiment [5] was inactive.

In the case of `NCCc1c[nH]c2ccccc12`, in experiment [1], the Potency result was “inactive”. The call in experiment [2], in experiment [3], in experiment [4] and in experiment [5] was inactive.

Consider `CCCN(CCC)C1CCc2ccc(O)cc2C1` (centres undefined), for which, in experiment [1], the Potency entry is “inactive”. Besides, the compound was called inactive in [2], in experiment [10], in experiment [3], in experiment [4] and in [5].

For `CC[C@@H](C(N)=O)N1CCCC1=O`, the Potency entry in [1] and in experiment [6] was “inactive” each time. The call in experiment [2], in [3], in experiment [4], in [5] and in [7] was inactive.

Regarding `CC(C)Oc1cccnc1N(C)C1CCN(Cc2ccccc2)CC1`, the Potency result in experiment [1] was “inactive”. Moreover, the outcome in experiment [2], in experiment [3], in experiment [4] and in experiment [5] was inactive.

Regarding `CC[C@@]1(O)C(=O)OCc2c1cc1n(c2=O)Cc2cc3ccccc3nc2-1`, the Potency was 708 nM (active) in experiment [1] and 2080 nM (active) in [6]. Moreover, the call in experiment [2], in experiment [3], in experiment [4], in [5] and in [7] was inactive.

Consider `CCCN1CCO[C@@H]2c3cc(O)ccc3OC[C@H]21`, for which the Potency result in [1] and in [6] was “inactive” each time. Also, the result in experiment [2], in [3], in experiment [4] and in experiment [5] was inactive.

Take `O=C(O)Cc1cnc[nH]1`: the Potency entry in [1] was “inactive”. Moreover, the outcome in experiment [2], in [3], in [4] and in experiment [5] was inactive.

In the case of `Cn1cnc(CCN)c1`, the Potency entry in experiment [1] was “inactive”. Further, the call in experiment [2], in experiment [10], in [3], in experiment [4] and in experiment [5] was inactive.

For `COc1cc(C(O)CN)ccc1O` (centres undefined), the Potency entry in experiment [1] was “inactive”. In addition, the outcome in experiment [2], in experiment [3], in [4] and in [5] was inactive.

Take `NCCc1c[nH]c2ccc(O)cc12`: the Potency entry in experiment [1] is “inactive”. In addition, the call in [2], in [3], in experiment [4] and in experiment [5] was inactive.

Regarding `NC(N)=NOCCC(N)C(=O)O` (centres undefined), the Potency entry in experiment [1] was “inactive”. Besides, the result in experiment [2], in [3], in experiment [4] and in [5] was inactive.

On to `CNCCc1c[nH]c2ccc(O)cc12`, for which the Potency result in experiment [1] was “inactive”. Besides, the compound was called inactive in experiment [2], in [3], in experiment [4] and in experiment [5].

As for `CCCCc1ccc(C(=O)O)nc1`, the Potency result in experiment [1] is “inactive”. Moreover, the compound was called inactive in experiment [2], in experiment [10], in experiment [3], in experiment [4] and in [5].

Take `C[C@]12CCC3C(CC[C@H]4C[C@H](O)CC[C@]34C)C1CC[C@@H]2C(=O)CO` (some centres undefined): the Potency result in [1] was “inactive”. Also, the result in experiment [2], in experiment [10], in experiment [3], in [4] and in experiment [5] was inactive.

Take `CC(Cc1ccc(O)cc1)NCC(O)c1cc(O)cc(O)c1` (centres undefined): the Potency result in [1], in [12], in experiment [14], in [8], in experiment [15] and in experiment [9] was “inactive” each time. Besides, the outcome in experiment [11], in [2], in experiment [13], in [4], in experiment [5] and in experiment [7] was inactive.

Take `NC(=O)CN1CC(O)CC1=O` (centres undefined): the Potency entry in [1] is “inactive”. The call in [2], in experiment [10], in experiment [3], in [4] and in [5] was inactive.

Turning to `NC(CCP(=O)(O)O)C(=O)O` (centres undefined), the Potency result in experiment [1] is “inactive”. Further, the result in experiment [2], in experiment [3], in experiment [4] and in [5] was inactive.

With `NC(=NCCC[C@H](N)C(=O)O)N[N+](=O)[O-]`, the Potency result in [1] is “inactive”. The compound was called inactive in experiment [2], in experiment [3], in experiment [4] and in [5].
